Screens (PubChem BioAssay)
Compounds with a hit are over-represented: about 17% of the library has one in this group of screens.
DT40 TDP1 CPT = DT40-hTDP1 cell growth loss with CPT. chicken DT40 Tdp1-/-;hTDP1 cells + 20 nM CPT, ATP luminescence, 48 h. Potency, µM (titrated, usually from 46.2 µM), inactives show top-dose activity change, negative = growth inhibition, actives largely listed as inhibitors. 420,000 tested, 12% active. AID 686979; also: % is scaled to controls: 0 for no effect and ±100 for the full control effect; nearly all actives have a fitted effect of over 55% in size
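Chicken DT40 Tdp1-/- cells stably complemented with human TDP1 were seeded at 400 cells/well in medium containing 20 nM camptothecin, exposed to pin-transferred compounds, and grown at 37 °C for at least 48 hr. Viability was read as ATP luminescence.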
TGFb inhibitor = TGF-b pathway inhibition. HepG2 CAGA-GFP TGF-b/SMAD3 reporter, GFP fluorescence, 18 h; TGF-beta stimulated, 500 pg/mL final. 410,000 tested, 1.2% active. AID 588855. Potency, µM (titrated, usually from 46.1 µM), inactives show top-dose activity, negative = inhibition, actives largely listed as inhibitors; also: % is scaled to controls: 0 for no effect and ±100 for the full control effect; nearly all actives have a fitted effect of over 65% in size
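Inhibition of TGF-beta-driven CAGA-GFP reporter expression in HEPG2 cells is measured by cellular GFP fluorescence after 18 h stimulation with 500 pg/mL recombinant TGF-beta in 1% FBS medium at 37 degrees C.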
HT1080 IDH1KD tx = HT-1080 IDH1 knockdown cell toxicity (counter line); Potency, µM (top dose mostly 46.1 µM), inactives show at the top dose activity, negative = toxicity, actives largely listed as cytotoxic; 360,000 tested, 2% active; AID 686971; HT-1080 IDH1 knockdown viability, ATP luminescence, 48 h;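 also: 0% = DMSO wells and -100% = cell-free medium wells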
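IDH1KD HT-1080 cells, 750/well, RPMI + 5% FBS; compound pinned after 2 h settling; 48 h, 37 °C; CellTiter-Glo luminescence; % activity normalised to DMSO and no-cell wells; curves fitted, classed by r2 and efficacy.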
HT1080NT lethal = kills 2HG-producing HT-1080-NT fibrosarcoma cells; HT-1080-NT fibrosarcoma viability, CellTiter-Glo ATP luminescence, 48 h; 360,000 tested, 1.6% active; Potency, µM (doses to about 46.1 µM), without a hit: at the highest dose activity, negative = less viability, hits mostly cytotoxic;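 also: NT is the 2HG producing partner of a matched IDH1 knockdown line; 0% = DMSO-treated cells and -100% = media-only wells without cells; nearly all actives have a fitted effect of over 55% in size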
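Viability of the 2HG-overproducing fibrosarcoma line after 48 hours of compound exposure at 37 degrees C was determined by luminescence with CellTiter-Glo, and concentration-effect curves were then fitted and categorized.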
DT40 TDP1 no CPT = qHTS for Inhibitors of human tyrosyl-DNA phosphodiesterase 1 (TDP1): qHTS in cells in absence of CPT; 420,000 tested, 15% active; Potency, µM (doses to about 46.2 µM), for inactives: at the highest dose activity change, negative = growth inhibition, usual class: inhibitors; DT40 Tdp1-/- hTDP1 cells, no CPT, ATP luminescence, 48 h; also: % is scaled to controls: 0 for no effect and ±100 for the full control effect; nearly all actives have a fitted effect of over 55% in size
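Stably hTDP1-transfected Tdp1-null chicken DT40 cells were treated with library compounds minus camptothecin and grown for at least 48 hr at 37 °C, after which cellular ATP was quantified by luminescence.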
HepG2 viability = counter-screen for TGF-b inhibitors: cytotoxicity in HepG2 cells | Potency, µM (titrated, usually from 46.1 µM), for inactives: at the top dose activity change, negative = cytotoxicity, most hits filed as cytotoxic | HepG2 CAGA-GFP viability, ATP luminescence, 18 h | 410,000 tested, 0.76% active
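HepG2 CAGA-GFP cells (1000/well, DMEM with 1% FBS) received compound, then TGF-beta at 500 pg/mL final, and were incubated 18 hours at 37 degrees C. Viability was read by CellTiter-Glo luminescence. Media-only wells were set as complete cell-killing and DMSO as no toxicity.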
Active calls of the source: *; ? = inconclusive; · = no result shown; [ ] = another dose, or the depositor's remark. Calls follow the shape of the dose curve; as a rule, active = well fitted curve in the direction sought with a large enough effect; inconclusive = small, poorly fitted or top-dose-only effect, or another doubt; inactive = no such curve, though single readings can be large; an effect the other way counts as inactive or inconclusive. Potency is read from the fitted curve at half-maximal effect.

SMILES	DT40 TDP1 CPT	TGFb inhibitor	HT1080 IDH1KD tx	HT1080NT lethal	DT40 TDP1 no CPT	HepG2 viability
CCC(=O)Nc1cc(=O)[nH]c2nc(-c3ccc(Cl)cc3)nn12	?	2%	2%	11%	18µM*	-1%
Cc1ccc2oc(C(=O)Nc3ccc(S(=O)(=O)Nc4nc(C)cc(C)n4)cc3)cc(=O)c2c1	-20%	3%	·	·	-29%	5%
Cc1nc2cc(-c3ccccc3)nn2c(C)c1CCC(=O)Nc1ccc(F)cc1F	10µM*	?	·	·	12µM*	-10%
CSc1nc(NCCOC(C)=O)c(C#N)c(-c2ccc(C(C)(C)C)cc2)n1	?	0%	·	·	16µM*	-3%
O=c1c2ccccc2nc(/C=C/c2cc(Br)ccc2O)n1CCO	?	?	-17%	-13%	15µM*	13µM*
CCOC1=C2[C@H](c3ccc(C)cc3)N(S(=O)(=O)c3ccc(C)cc3)C[C@H]2n2c(=O)n(-c3ccccc3)c(=O)n2C1	-5%	-4%	21%	15%	-10%	1%
Cc1cc(C)c(NC(=O)c2oc3c(c2C)-c2[nH]ncc2CC3)c(C)c1	16µM*	-5%	·	·	21µM*	-19%
CCSc1ncc(Cl)c(C(=O)N2CCN(c3ccc(OC)cc3)CC2)n1	?	-23%	·	·	?	-26%
CCC1SC(CC)C(=O)N(CC(=O)NCCc2ccccc2)C1=O (configuration not stated)	9%	-8%	-12%	8%	8%	9%
COc1ccc(-n2c(SCC(N)=O)nc3nc4c(cc3c2=O)COC(C)(C)C4)cc1	-4%	8%	19%	7%	1%	-1%
Cc1nn(C)c(C(=O)N/N=C/c2ccccn2)c1[N+](=O)[O-]	1%	-8%	3%	1%	7%	-3%
CCC(C)NC(=O)CSc1nc2n[nH]c(C)c2c(=N)n1-c1cc(Cl)ccc1C (configuration not stated)	?	?	·	·	16µM*	-14%
Cc1ccc(-n2c(CSc3nc(C)cc(C)n3)nnc2SCC(=O)N2CCCC2)cc1	-12%	3%	0%	-5%	-2%	-10%
CN(CC(=O)Nc1cccc(F)c1)C(=O)CCN1C(=O)C2CC=CCC2C1=O (configuration not stated)	-18%	0%	-2%	-2%	-5%	-6%
O=C(N/N=C/c1ccccn1)c1ccc([N+](=O)[O-])cc1	1%	?	11%	0%	-9%	8%
O=C(COC(=O)[C@@H]1CCCN1C(=O)c1cccs1)Nc1cccc([N+](=O)[O-])c1	-26%	17%	1%	8%	-4%	-10%
CCOC(=O)[C@]12CCCC=C1N(Cc1ccccc1)C(=O)[C@H](CC(=O)NCc1ccc(C)o1)C2	?	·	2%	-1%	?	·
COc1ccc(CNCC(O)COc2ccc3[nH]c(=O)ccc3c2)cc1OC (configuration not stated)	10%	·	·	·	-2%	·
COc1cc2c(NC3CCN(C)CC3)nc(N3CCCN(C)CC3)nc2cc1OCC1CCNCC1	-4%	-16%	·	·	-14%	0%
c1coc(-c2nc3ccccn3c2Nc2ccc3c(c2)OCCO3)c1	?	-22%	·	·	-92%	-46%
CC(=O)N[C@@H]1C(O[C@H]2O[C@H](C(=O)O)C(O)[C@H](O)[C@H]2O)[C@H](O)[C@@H](CO)O[C@H]1O[C@@H]1C(C(=O)O)O[C@@H](O[C@H]2[C@H](O)[C@@H](CO)OC(O)[C@@H]2NC(C)=O)[C@H](O)[C@H]1O (some centres not stated)	-2%	·	·	·	21µM*	·
CCOC(=O)c1c(C)[nH]c(C(=O)COC(=O)c2ccc([N+](=O)[O-])o2)c1C	16µM*	0%	-17%	0%	26µM*	-44%
NC(=NC1C2CC3CC(C2)CC1C3)Nc1ccc(I)cc1 (configuration not stated)	4.1µM*	·	·	·	3.7µM*	·
CCN(CC(=O)Nc1ccc(OC)cc1)C(=O)C1CCN(C(=O)c2ccc(Cl)cc2)CC1	7%	-2%	0%	-4%	6%	-2%
CCc1ccc([C@@H]2CC=C(C(=O)O)[C@H](c3ccccc3F)N2S(=O)(=O)c2ccc(C)cc2)cc1	-12%	-15%	-11%	-13%	1%	-31%
SMILES	DT40 TDP1 CPT	TGFb inhibitor	HT1080 IDH1KD tx	HT1080NT lethal	DT40 TDP1 no CPT	HepG2 viability
COc1cc(CN2CCCC(CO)(Cc3ccccc3C)C2)cc2c1OCO2 (configuration not stated)	15µM*	-28%	?	-29%	?	-1%
COc1ccc(CNCc2ccncc2)c(OC)c1	7%	-14%	-14%	0%	-22%	-19%
Cc1cccc(S(=O)(=O)c2cn(Cc3ccccc3)c3cc(N4CCCCC4C)c(F)cc3c2=O)c1 (configuration not stated)	-58%	-10%	·	·	?	-4%
CN(C(=O)CSCC(=O)Nc1ccc(Cl)cc1)C1CCCCC1	?	-4%	-26%	?	15µM*	-5%
O=C(NCCCN1CCc2ccccc2C1)Nc1ccc(Br)cc1	?	0%	18µM*	?	?	-48%
CCN(CC(=O)NC(C)(C)C)C(=O)COc1c(Cl)cc(Cl)c2ccc(C)nc12	23µM*	?	-24%	6%	13µM*	-46%
CC(C)c1ccc(NC2CCCN(C(=O)c3cccnc3)C2)cc1 (configuration not stated)	?	-9%	-7%	20%	?	-5%
CCOC(=O)c1sc(=NC(=O)CCS(=O)(=O)c2ccccc2)n(C)c1C	22%	-1%	?	19%	7%	18%
COc1ccc(NC(=O)c2cc3c(=O)n4ccccc4nc3n2C)cc1OC	?	-17%	5%	-4%	?	-2%
COc1ccc(NC(=O)c2ccco2)cc1NC(=O)c1cccc(OC(C)C)c1	?	3%	-8%	-15%	12µM*	-14%
COc1ccccc1CNC(=O)C1CCN(S(=O)(=O)c2c(C)noc2/C=C/c2cccs2)CC1	18µM*	-9%	·	·	18µM*	-23%
CN(C)S(=O)(=O)c1ccc(C(=O)Nc2ccc(F)cc2F)cc1	12%	-3%	-1%	-1%	-17%	-6%
CC(C)CC(=O)n1sc(NC(=O)c2ccccc2)nc1=O	15µM*	?	13%	15%	21µM*	-11%
CCn1c(=NC(=O)CS(=O)(=O)c2ccc(C)cc2)sc2cccc(OC)c21	?	?	2%	3%	16µM*	-29%
NC(=O)CC(NC(=O)c1ccccc1)c1ccc(NCc2ccc(F)cc2)c([N+](=O)[O-])c1 (configuration not stated)	18µM*	-20%	-1%	-4%	?	-14%
O=c1[nH]c(-c2ccccc2)nc2sc(-c3ccccc3)cc12	10µM*	5%	-14%	-14%	6.5µM*	6%
